Here are results for 19 compounds from PubChem BioAssay (NCI).

SMILES strings stand for the structures. “And” between values parts separate entries of the source, which are not always exact repeats. Equal values may be shown once. This is part of a sample that, as a whole, favours compounds with a hit. Of some 79,000 tested, about 15% had one in any assay. Unmarked numbers belong to inactive results. The source made the active and inactive calls. Cut-off read from the data, not from the text of the source: active = growth inhibition above about 70%; inactive = the rest.

Assay [1] is described as follows: NCI Yeast Anticancer Drug Screen. Data for the rad50 strain (AID 155).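 Note: 0% = growth of vehicle-only cultures of the same strain.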 The conditions noted are these: S. cerevisiae rad50 strain growth inhibition, stronger effect = higher value. A digest of the protocol:
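Compounds were tested on a yeast strain with an engineered DNA damage repair alteration; the reported value is growth inhibition normalised to vehicle treatment.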

Assay [2] is described as follows: NCI Yeast Anticancer Drug Screen. Data for the mec2-1 strain (AID 157). The note with it: S. cerevisiae mec2-1 strain, stronger effect = higher value. In outline: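 Each compound was tested on mec2-1 yeast, a strain altered in DNA damage repair or cell cycle control. Growth inhibition is reported relative to vehicle.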
Assay [3] is described as follows: NCI Yeast Anticancer Drug Screen. Data for the sgs1 mgt1 strain (AID 161).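 Note: 0% = growth of cultures given vehicle only.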 The conditions noted are these: S. cerevisiae sgs1 mgt1 strain, stronger effect = higher value. In outline: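 Read-out: growth inhibition vs vehicle controls. Cells: mutant yeast strain deficient in DNA damage repair.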
A short description of assay [4]: NCI Yeast Anticancer Drug Screen. Data for the cln2 rad14 strain (AID 165).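 Note: 0% = growth equal to vehicle treated cultures.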 The conditions noted are these: S. cerevisiae cln2 rad14 strain, stronger effect = higher value. In outline:
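Test compounds were added to cln2 rad14 yeast cultures; inhibition of growth was then determined by comparison with vehicle treatment.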

Assay [5] can be described thus: NCI Yeast Anticancer Drug Screen. Data for the bub3 strain (AID 167). The conditions noted are these: S. cerevisiae bub3 mutant strain, stronger effect = higher value. In outline:
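Growth of a checkpoint-deficient yeast mutant is measured after compound exposure. Values represent inhibition relative to vehicle.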

A short description of assay [6]: NCI Yeast Anticancer Drug Screen. Data for the mlh1 rad18 strain (AID 175). The note with it: S. cerevisiae mlh1 rad18 strain growth inhibition, stronger effect = higher value. In outline:
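Inhibition values reflect reduced growth of mutant yeast versus vehicle-treated controls following compound exposure; the mutations affect DNA damage repair.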

The mark [7] stands for this setting: at 5.0 µM (retest, dose inferred, filed as 0.5).
Setting [8] is: at 50.0 µM (retest, dose inferred, filed as 5.0).

Turning to `O=C(O)CC(O)C(=O)O` (centres undefined), the growth inhibition was -2.95% and 0.45% in assay [1] (at 50.0 µM); -20.2% and 3.55% in assay [2] (at 50.0 µM); -39.1% and -1.05% in assay [3] (at 50.0 µM); -19.6% and 3.85% in assay [4] (at 50.0 µM); 5.25% and -2.85% in assay [5] (at 50.0 µM).
As to `O=C(CO)NCCO`, the growth inhibition is 1% in assay [1] (setting [7]); 0% in assay [1] (setting [8]); 3% in assay [2] (setting [7]); 5% in assay [2] (setting [8]); -2% in assay [3] (setting [7]); 2% in assay [3] (setting [8]). Also, the growth inhibition was 5% in assay [4] (setting [7]); -2% in assay [4] (setting [8]); 5% in assay [5] (setting [7]); -5% in assay [5] (setting [8]); 0% in assay [6] (setting [7]); 2% in assay [6] (setting [8]).
With `C=CC(=O)OCCOCc1ccccc1`, the growth inhibition is 4% in assay [1] (setting [7]); 29% in assay [1] (setting [8]); -3% in assay [2] (setting [7]); 12% in assay [2] (setting [8]); -1% in assay [3] (setting [7]); 27% in assay [3] (setting [8]). For the same compound, the growth inhibition is -2% in assay [4] (setting [7]); -12% in assay [4] (setting [8]); 1% in assay [5] (setting [7]); 12% in assay [5] (setting [8]); -32% in assay [6] (setting [7]); 18% in assay [6] (setting [8]).
Consider `CCc1ccc(N)cc1`, for which the growth inhibition in assay [1] (at 50.0 µM) was -16.4% and -3.75%; in assay [2] (at 50.0 µM), -16.6% and 4.3%; in assay [3] (at 50.0 µM) it was -23.4% and -4.25%; in assay [4] (at 50.0 µM), -5.55% and -28.5%; in assay [5] (at 50.0 µM), -16.5% and -11.1%.
As to `CC(=O)c1ccc(-c2ccccc2-c2ccccc2)cc1`, the growth inhibition in assay [1] (at 50.0 µM) was -9.3% and 43.7%; in assay [2] (at 50.0 µM), 5.95% and 3.5%; in assay [3] (at 50.0 µM), 3.6% and 16.4%; in assay [4] (at 50.0 µM) it was -21.2% and -26.1%; in assay [5] (at 50.0 µM), -0.3% and 4.35%; in assay [6] (at 50.0 µM), 1.15% and 33.1%.
On to `CC1=C(/C=C/C(C)=C/C(=O)O)C(C)(C)CCC1`, for which the growth inhibition was 2% in assay [1] (setting [7]); 67% in assay [1] (setting [8]); -2% in assay [2] (setting [7]); 47% in assay [2] (setting [8]); 3% in assay [3] (setting [7]); 83% (active) in assay [3] (setting [8]). For the same compound, the growth inhibition was 3% in assay [4] (setting [7]); 43% in assay [4] (setting [8]); 4% in assay [5] (setting [7]); 64% in assay [5] (setting [8]); -36% in assay [6] (setting [7]); 64% in assay [6] (setting [8]).
`S=c1sc2ccccc2n1CCNc1ccccc1`: the growth inhibition in assay [1] (setting [7]) is 8%; in assay [1] (setting [8]), 90% (active); in assay [2] (setting [7]), -3%; in assay [2] (setting [8]), 73% (active); in assay [3] (setting [7]) it was 4%; in assay [3] (setting [8]) it was 98% (active). The growth inhibition in assay [4] (setting [7]) is 7%; in assay [4] (setting [8]) it was 25%; in assay [5] (setting [7]), 6%; in assay [5] (setting [8]), 92% (active); in assay [6] (setting [7]), -10%; in assay [6] (setting [8]), 64%.
Consider `O=C1O/C(=C(/C(=O)O)c2ccc(O)cc2)C(O)=C1c1cc2c3c(c(O)cc(C4=C(O)/C(=C(\C(=O)O)c5ccc(O)cc5)OC4=O)c3c1)OC2=O`, for which the growth inhibition in assay [1] (at 50.0 µM) is -12.8% and -7%; in assay [2] (at 50.0 µM), -7.25% and -10.4%; in assay [3] (at 50.0 µM), -8.55% and 5.6%; in assay [4] (at 50.0 µM), -0.65% and -9.85%; in assay [5] (at 50.0 µM) it was -5% and -1.65%.
Turning to `COc1ccc(-c2cc(-c3ccco3)c(C#N)c(=O)n2C2OC(COC(C)=O)C(OC(C)=O)C(OC(C)=O)C2OC(C)=O)cc1` (centres undefined), the growth inhibition is 8.3% and -23% in assay [1] (at 50.0 µM); 12.3% and 1.9% in assay [2] (at 50.0 µM); 23.9% and 4% in assay [3] (at 50.0 µM); 42.2% and 8.8% in assay [4] (at 50.0 µM); 16.8% and -2.2% in assay [5] (at 50.0 µM).
In the case of `CC(C)(CO)C(O)C(=O)NCCS(=O)(=O)O` (centres undefined), the growth inhibition is -6.8% and -16.3% in assay [1] (at 50.0 µM); -4.35% and -1.8% in assay [2] (at 50.0 µM); 15.2% and 3.4% in assay [3] (at 50.0 µM); -14% and -11.9% in assay [4] (at 50.0 µM); 9.05% and 21.9% in assay [5] (at 50.0 µM); -3.1% and -27.3% in assay [6] (at 50.0 µM).
In the case of `COc1cccc(NC(=O)c2c(SC)c(C#N)c(=O)n(N)c2N)c1`, the growth inhibition in assay [1] (setting [7]) was 4%; in assay [1] (setting [8]) it was 99% (active); in assay [2] (setting [7]), 10%; in assay [2] (setting [8]), 99% (active); in assay [3] (setting [7]), 7%; in assay [3] (setting [8]), 99% (active). Besides, the growth inhibition was 7% in assay [4] (setting [7]); 98% (active) in assay [4] (setting [8]); 7% in assay [5] (setting [7]); 99% (active) in assay [5] (setting [8]); 8% in assay [6] (setting [7]); 99% (active) in assay [6] (setting [8]).
For `CC(=O)Nc1nc(-c2ccccc2)cs1`, the growth inhibition in assay [1] (setting [7]) was 1%; in assay [1] (setting [8]) it was 23%; in assay [2] (setting [7]), -4%; in assay [2] (setting [8]) it was 4%; in assay [3] (setting [7]), -2%; in assay [3] (setting [8]), 23%. Further, the growth inhibition in assay [4] (setting [7]) is 7%; in assay [4] (setting [8]), -5%; in assay [5] (setting [7]), -1%; in assay [5] (setting [8]) it was 6%; in assay [6] (setting [7]), -11%; in assay [6] (setting [8]), 2%.
In the case of `Cc1ccccc1N=NC(C#N)C#N`, the growth inhibition is 82% (active) in assay [1] (setting [7]); 99% (active) in assay [1] (setting [8]); 40% in assay [2] (setting [7]); 100% (active) in assay [2] (setting [8]); 85% (active) in assay [3] (setting [7]); 100% (active) in assay [3] (setting [8]). For the same compound, the growth inhibition in assay [4] (setting [7]) is 39%; in assay [4] (setting [8]), 99% (active); in assay [5] (setting [7]) it was 68%; in assay [5] (setting [8]) it was 100% (active); in assay [6] (setting [7]), 78% (active); in assay [6] (setting [8]), 99% (active).
`CCCCC(CC)CNC(=O)CI` (centres undefined): the growth inhibition in assay [1] (setting [7]) was 11%; in assay [1] (setting [8]), 66%; in assay [2] (setting [7]) it was -2%; in assay [2] (setting [8]) it was 22%; in assay [3] (setting [7]), 6%; in assay [3] (setting [8]) it was 73% (active). The growth inhibition was 9% in assay [4] (setting [7]); 6% in assay [4] (setting [8]); 9% in assay [5] (setting [7]); 76% (active) in assay [5] (setting [8]); -13% in assay [6] (setting [7]); 51% in assay [6] (setting [8]).
For the compound `CC(C)(C)S(=O)(=O)O.[Ag]`, the growth inhibition was 99% (active) in assay [1] (setting [7]); 99% (active) in assay [1] (setting [8]); 100% (active) in assay [2] (setting [7]); 99% (active) in assay [2] (setting [8]); 100% (active) in assay [3] (setting [7]); 100% (active) in assay [3] (setting [8]). Also, the growth inhibition is 99% (active) in assay [4] (setting [7]); 99% (active) in assay [4] (setting [8]); 100% (active) in assay [5] (setting [7]); 99% (active) in assay [5] (setting [8]); 99% (active) in assay [6] (setting [7]); 99% (active) in assay [6] (setting [8]).
In the case of `O=C(NC(=O)c1cn(C2OC(CO)C(O)C2O)c(=O)[nH]c1=O)OCc1ccccc1` (centres undefined), the growth inhibition in assay [1] (at 50.0 µM) is -3.55% and -14.8%; in assay [2] (at 50.0 µM), -4.8% and 23.7%; in assay [3] (at 50.0 µM), -25.6% and -8.85%; in assay [4] (at 50.0 µM) it was 11.1% and 20.3%; in assay [5] (at 50.0 µM) it was -19.6% and -17.8%; in assay [6] (at 50.0 µM), -19.6% and 0.55%.
Regarding `COc1c2c(cc(O)c1C(C)=O)OC(C)(C)C=C2`, the growth inhibition in assay [1] (at 50.0 µM) was -4.8% and 16.6%; in assay [2] (at 50.0 µM), -37.5% and -36.5%; in assay [3] (at 50.0 µM), -11.6% and 16%; in assay [4] (at 50.0 µM) it was -14.9% and 11.6%; in assay [5] (at 50.0 µM), -12.1% and 18.1%; in assay [6] (at 50.0 µM) it was -15% and 5.85%.
As to `COC1OCC(OC(=O)c2ccccc2)C(OC(=O)c2ccccc2)C1OC(=O)c1ccccc1` (centres undefined), the growth inhibition is 7.5% and 19.6% in assay [1] (at 50.0 µM); 1.15% and -3.25% in assay [2] (at 50.0 µM); 15.7% and -3.7% in assay [3] (at 50.0 µM); 19.5% and -0.3% in assay [4] (at 50.0 µM); -1.55% and -3.65% in assay [5] (at 50.0 µM); 6.15% and -8.55% in assay [6] (at 50.0 µM).
As to `O=C(NS(=O)(=O)c1ccccc1)OCc1ccccc1`, the growth inhibition in assay [1] (at 50.0 µM) was 4.65% and -18.1%; in assay [2] (at 50.0 µM), -11.8% and -4.35%; in assay [3] (at 50.0 µM) it was -14.8% and -15.3%; in assay [4] (at 50.0 µM) it was -22.2% and -31.8%; in assay [5] (at 50.0 µM) it was 16.7% and 24.8%; in assay [6] (at 50.0 µM), -6.1% and 6.1%.
